This note sets out measurements from PubChem BioAssay (NCATS).

SMILES strings stand for the structures. “And” between values parts separate entries of the source, which are not always exact repeats. Equal entries are not always repeated. Inconclusive results are not listed. The source made the active and inactive calls. Unless noted, calls come from the whole dose curve.

Experiment [1] has as its target Estrogen receptor (Homo sapiens) (UniProt P03372). In words: qHTS assay for small molecule agonists of estrogen receptor alpha signaling (AID 588514).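 Note: 0% = vehicle only and 100% = reference agonist; nearly all actives have a fitted effect of over 70% in size.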 In short, it runs like this:
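ER-alpha-UAS-bla GripTite HEK 293 cells in medium with 2% charcoal/dextran-treated FBS were treated with compound titrations at 37 C for 18 hrs; beta-lactamase reporter read by CCF4 fluorescence after 2 hrs at RT.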

Experiment [2] addresses Glucocorticoid receptor (Homo sapiens) (UniProt P04150). As to the kind of experiment: qHTS assay for small molecule antagonists of glucocorticoid receptor signaling (AID 588533; active = well fitted inhibition curve with a large enough effect in the signal ratio, with a control signal flat, not every such curve was filed as active; the % refers to the signal ratio;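 note: cells stimulated with 2 nM dexamethasone as agonist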; note: potency is the fitted concentration of half-maximal effect). In short, it runs like this: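 Antagonist-mode qHTS: compound titrations added to GRE-bla HeLa cells, then dexamethasone 2 nM final; 18 h, 37 C. CCF4 FRET fluorescence normalized to dexamethasone and DMSO; IC50 from Hill fit.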
A general note: In qHTS, concentration-response curves come from the screen itself.

In experiment [3] the target is Peroxisome proliferator-activated receptor delta (Homo sapiens) (UniProt Q03181). In words: qHTS assay for small molecule agonists of peroxisome proliferator-activated receptor delta signaling (AID 588534).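 Note: 0% = DMSO basal wells and 100% = positive control agonist at 10 µM.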 In short, it runs like this:
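Cell-based beta-lactamase reporter assay run in agonist mode: cells seeded and incubated 5 hrs at 37 C, compounds added and incubated 18 hrs at 37 C. CCF4 dye fluorescence read after 2 hrs at RT; EC50 and efficacy from Hill fits.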

Experiment [4] concerns the target Thyroid hormone receptor beta (Homo sapiens) (UniProt P10828). As to the kind of experiment: qHTS assay for small molecule agonists of thyroid hormone receptor beta signaling (AID 588545).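 Note: 0% = DMSO only and 100% = 10 nM T3.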 In short, it runs like this:
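TR-UAS-bla GripTite HEK 293 cells (2500/well, medium with 2% charcoal/dextran FBS) were treated in agonist mode for 18 h at 37 C, titrated. Beta-lactamase was read by CCF4 ratio after 2 h; normalized to 10 nM T3 (100%) and DMSO, Hill-fitted for EC50 and efficacy.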

For experiment [5] the target is unchanged. In words: qHTS assay for small molecule antagonists of thyroid hormone receptor beta signaling (AID 588547; active = well fitted inhibition curve with a large enough effect in the signal ratio, with a control signal flat, not every such curve was filed as active; the % refers to the signal ratio;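 note: cells stimulated with 0.4 nM T3 agonist during compound exposure; series mostly up to about 77 µM; % is set by controls: 0 for no effect and ±100 for the full control effect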). To be noted: TR-UAS-bla HEK293, beta-lactamase ratio, antagonist mode, 18 h. In short, it runs like this:
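TR-UAS-bla GripTite HEK293 cells in 2% charcoal/dextran FBS medium were preincubated 4 h at 37 C, given compound (0.59 nM to 92 uM) plus 0.4 nM T3 (final) for 18 h, then CCF4 for 2 h at RT; Hill fit gave IC50.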

A short description of experiment [6]: qHTS assay for environmental chemicals that activate the Aryl hydrocarbon Receptor (AhR) signaling pathway (AID 651777; active = well fitted curve in the direction sought with a large enough effect; an effect the other way counts as inactive or inconclusive; note: % of control where 0% means no effect; nearly all actives have a fitted effect of over 15% in size). To be noted: 1A2-DRE human hepatoma cells, luciferase, 24 h; activation: stronger effect = higher value. In a few lines: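 Luminescence (One-Glo, 30 min, room temperature) reports AhR-driven luciferase in stably transfected human hepatoma cells bearing DRE and CYP1A2 promoter. Cells (1,200/well) were treated with compound for 24 hr at 37 C in qHTS format.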

Experiment [7] addresses Peroxisome proliferator-activated receptor alpha (Homo sapiens) (UniProt Q07869). In words: qHTS assay for small molecule agonists of the peroxisome proliferator-activated receptor alpha (PPARalpha) signaling pathway (AID 651778; active = well fitted curve in the direction sought with a large enough effect; an effect the other way counts as inactive or inconclusive; note: % of control where 0% means no effect). To be noted: PathHunter PPARalpha complementation, chemiluminescence, 6 h; max response: stronger effect = higher value. In a few lines: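 Cells plated at 2,000/well and held overnight at 37 C, 5% CO2, then compound added by pin tool for 6 hr; after PathHunter detection reagent and 60 min at room temperature, chemiluminescence from enzyme complementation was read.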

Experiment [8] is described as follows: qHTS assay for small molecule agonists of the antioxidant response element (ARE) signaling pathway measured by Nrf2-dependant transcriptional activity (AID 720636; active = well fitted curve in the direction sought with a large enough effect in the repeat runs; an effect the other way counts as inactive or inconclusive; note: % of control where 0% means no effect). In a few lines:
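Nrf2-dependent transcription read as ONE-Glo luciferase signal from ARE-luc HepG2 reporter cells after 16 hr compound treatment at 37 C, 5% CO2, in assay medium with 1% dialyzed FBS.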

Experiment [9] can be described thus: qHTS assay for cell viability of HEK293 cells (AID 743288; active = well fitted curve in the direction sought with a large enough effect; an effect the other way counts as inactive or inconclusive; note: % is set by controls: 0 for no effect and ±100 for the full control effect; nearly all actives have a fitted effect of over 50% in size). To be noted: ATP luminescence (CellTiter-Glo), 18 h; max response: stronger effect = lower value. In a few lines:
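Parental HEK293 cells were seeded at 2,000 cells/well, rested at least 5 h at 37 C, then exposed to compounds in DMSO for 18 h at 37 C. Viability was read as ATP-dependent luciferase luminescence after 30 min at room temperature.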

Experiment [10] addresses Glucocorticoid receptor (Homo sapiens) (UniProt P04150). As to the kind of experiment: qHTS assay for small molecule agonists of glucocorticoid receptor signaling (AID 588532; active = well fitted curve in the direction sought with a large enough effect in the signal ratio, with a control signal flat; the % refers to the signal ratio;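 note: 100% = dexamethasone at 0.1 µM and 0% = DMSO only wells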). To be noted: HeLa MMTV-bla, beta-lactamase ratio, agonist, 18 h; activation: stronger effect = higher value, percent of dexamethasone control, DMSO zero. In short, it runs like this:
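MMTV-bla HeLa, beta-lactamase reporter; medium with 1% charcoal/dextran-stripped FBS; cpds up to 92 uM, 18 h, 37 C; CCF4 readout 460/530 nm; Hill fit → EC50, efficacy vs 0.1 uM dexamethasone = 100%.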

A short description of experiment [11]: qHTS assay for small molecule antagonists of peroxisome proliferator-activated receptor delta signaling (AID 588535; active = well fitted inhibition curve with a large enough effect in the signal ratio, with a control signal flat, not every such curve was filed as active; the % refers to the signal ratio;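 for max response: cells co-treated with a PPAR-delta agonist as stimulator during compound exposure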). To be noted: HEK293T PPARd-UAS-bla, beta-lactamase FRET ratio, 18 h; 460 nm channel. In short, it runs like this:
(§1)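 GeneBLAzer PPAR-delta-UAS-bla HEK293T cells in medium with 2% charcoal/dextran FBS were preincubated 5 hrs at 37 C, then given compounds, incubated 18 hrs at 37 C, and read by CCF4 beta-lactamase fluorescence; IC50 from Hill fits.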

The target in experiment [12] is Peroxisome proliferator-activated receptor delta (Homo sapiens) (UniProt Q03181). Described as above. In short, it runs like this: as §1
The target in experiment [13] is Retinoic acid receptor RXR-alpha (Homo sapiens) (UniProt P19793). As to the kind of experiment: qHTS assay for small molecule agonists of retinoid X receptor alpha signaling (AID 588544).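 Note: 0% = DMSO basal wells and 100% = reference agonist.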
Experiment [14] is described as follows: qHTS assay for small molecule antagonists of retinoid X receptor alpha signaling (AID 588546; active = well fitted inhibition curve with a large enough effect in the signal ratio, with a control signal flat, not every such curve was filed as active; the % refers to the signal ratio;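 note: cells stimulated with 9-cis-retinoic acid as agonist; % is set by controls: 0 for no effect and ±100 for the full control effect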). To be noted: HEK293T RXRa-UAS-bla, beta-lactamase ratio, antagonist mode; measured here: W530 green channel, cytotoxicity proxy. In short, it runs like this:
(§2)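 Beta-lactamase reporter inhibition, read as CCF4 fluorescence ratio (ex 405, em 460/530 nm) after 2 h at RT. HEK293T UAS-bla cells, 2500/well, were stimulated with 9-cis-RA at 500 or 100 nM final alongside test compound for 18 h at 37 C.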

Experiment [15] can be described thus: qHTS assay for small molecule activators of the p53 signaling pathway (AID 651743; active = well fitted activation curve with a large enough effect in the signal ratio, not every such curve was filed as active; the % refers to the signal ratio; note: series mostly up to about 92 µM; % of control where 0% means no effect). To be noted: HCT-116 p53RE-bla, beta-lactamase FRET ratio, 16 h; activation: stronger effect = higher value. In short, it runs like this:
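p53RE-bla HCT-116 cells with a stably integrated beta-lactamase reporter under p53 response elements were plated, rested 5 hours at 37 C/5% CO2, then exposed to compounds in DMSO for 16 hours at 37 C. LiveBLAzer B/G FRET substrate was read after 2 hours at room temperature.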

Experiment [16] is described as follows: qHTS assay for cell viability of the p53RE-bla HCT-116 cell line (AID 743292; active = well fitted curve in the direction sought with a large enough effect; an effect the other way counts as inactive or inconclusive; note: % is set by controls: 0 for no effect and ±100 for the full control effect; nearly all actives have a fitted effect of over 55% in size). In short, it runs like this:
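ATP-based luminescent viability (CellTiter-Glo, 30 min RT) after 16 h compound treatment at 37 C of p53RE-bla HCT-116 cells, seeded at 4,000 cells/well and rested 5 h before dosing.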

In experiment [17] the target is Nuclear receptor subfamily 1 group I member 2 (Rattus norvegicus) (UniProt Q9R1A7). In words: qHTS assay for small molecule activators of the rat pregnane X receptor (rPXR) signaling pathway (AID 651751; call rule not given here; note: 0% is about no effect). To be noted: rPXR reporter cells, luciferase (One-Glo), 24 h.
Experiment [18] deals with Peroxisome proliferator-activated receptor gamma (Homo sapiens) (UniProt P37231). In words: qHTS assay for small molecule agonists of peroxisome proliferator-activated receptor gamma signaling (AID 588536; active = well fitted curve in the direction sought with a large enough effect in the signal ratio, with a control signal flat, not every such curve was filed as active; the % refers to the signal ratio;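 note: 0% = DMSO basal wells and 100% = rosiglitazone at 2 µM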). In a few lines:
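PPAR-gamma-UAS-bla HEK293 cells in medium with 1% charcoal/dextran-treated FBS were exposed to compounds for 16 h at 37 C. Beta-lactamase activity was read with CCF4 substrate (405 nm excitation, 460/530 nm emission).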

The target in experiment [19] is Retinoic acid receptor RXR-alpha (Homo sapiens) (UniProt P19793). In words: qHTS assay for small molecule antagonists of retinoid X receptor alpha signaling (AID 588546).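 Note: cells stimulated with 9-cis-retinoic acid as agonist; % is set by controls: 0 for no effect and ±100 for the full control effect.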 To be noted: HEK293T RXRa-UAS-bla, beta-lactamase ratio, antagonist mode. In a few lines:
as §2

The nature of experiment [20]: qHTS assay for small molecule agonists of the antioxidant response element (ARE) signaling pathway measured by Nrf2-dependant transcriptional activity - cell viability counter screen (AID 720653; active = well fitted curve in the direction sought with a large enough effect in the repeat runs; an effect the other way counts as inactive or inconclusive; note: % is set by controls: 0 for no effect and ±100 for the full control effect). To be noted: ARE-bla HepG2 viability, CellTiter-Glo ATP luminescence, 16 h; max response: stronger effect = lower value. In a few lines:
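ARE-bla HepG2 cells (2,000/well) rested 5 hrs at 37C/5% CO2, then exposed to compounds in DMSO for 16 hrs. Viability was read in the same wells as intracellular ATP by luminescence, 30 min at room temperature after reagent addition.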

Chain of Estrogen receptor (Homo sapiens) (P03372 whole entry, looked up): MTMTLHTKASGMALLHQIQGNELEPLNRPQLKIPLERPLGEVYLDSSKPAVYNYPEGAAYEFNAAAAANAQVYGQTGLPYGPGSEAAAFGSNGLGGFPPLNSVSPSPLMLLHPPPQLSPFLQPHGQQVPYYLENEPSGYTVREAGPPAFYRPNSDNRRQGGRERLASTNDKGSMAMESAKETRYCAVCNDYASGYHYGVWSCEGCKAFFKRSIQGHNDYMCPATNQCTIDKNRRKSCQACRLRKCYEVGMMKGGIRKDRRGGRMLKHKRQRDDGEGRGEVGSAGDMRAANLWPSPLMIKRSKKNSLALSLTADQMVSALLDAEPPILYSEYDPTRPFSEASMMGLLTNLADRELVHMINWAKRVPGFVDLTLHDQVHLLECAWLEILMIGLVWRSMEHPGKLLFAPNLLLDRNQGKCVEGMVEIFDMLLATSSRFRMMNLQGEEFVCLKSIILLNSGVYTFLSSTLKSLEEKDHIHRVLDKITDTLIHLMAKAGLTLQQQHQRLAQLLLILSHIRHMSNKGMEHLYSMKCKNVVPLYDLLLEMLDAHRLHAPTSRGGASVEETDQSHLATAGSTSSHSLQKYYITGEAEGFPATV
Chain of Nuclear receptor subfamily 1 group I member 2 (Rattus norvegicus) (Q9R1A7 whole entry, looked up): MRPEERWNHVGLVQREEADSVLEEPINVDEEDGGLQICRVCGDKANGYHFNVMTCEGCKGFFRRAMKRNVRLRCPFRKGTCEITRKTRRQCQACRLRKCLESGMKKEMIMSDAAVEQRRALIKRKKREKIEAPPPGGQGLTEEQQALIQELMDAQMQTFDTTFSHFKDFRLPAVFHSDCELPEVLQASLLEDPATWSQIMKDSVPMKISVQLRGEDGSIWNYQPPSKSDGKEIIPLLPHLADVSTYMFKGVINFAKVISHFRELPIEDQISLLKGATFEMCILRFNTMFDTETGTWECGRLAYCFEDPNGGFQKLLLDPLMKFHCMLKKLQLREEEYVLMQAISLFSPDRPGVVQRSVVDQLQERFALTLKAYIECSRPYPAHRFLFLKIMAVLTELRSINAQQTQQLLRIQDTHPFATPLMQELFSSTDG
Chain of Glucocorticoid receptor (Homo sapiens) (P04150 whole entry, looked up): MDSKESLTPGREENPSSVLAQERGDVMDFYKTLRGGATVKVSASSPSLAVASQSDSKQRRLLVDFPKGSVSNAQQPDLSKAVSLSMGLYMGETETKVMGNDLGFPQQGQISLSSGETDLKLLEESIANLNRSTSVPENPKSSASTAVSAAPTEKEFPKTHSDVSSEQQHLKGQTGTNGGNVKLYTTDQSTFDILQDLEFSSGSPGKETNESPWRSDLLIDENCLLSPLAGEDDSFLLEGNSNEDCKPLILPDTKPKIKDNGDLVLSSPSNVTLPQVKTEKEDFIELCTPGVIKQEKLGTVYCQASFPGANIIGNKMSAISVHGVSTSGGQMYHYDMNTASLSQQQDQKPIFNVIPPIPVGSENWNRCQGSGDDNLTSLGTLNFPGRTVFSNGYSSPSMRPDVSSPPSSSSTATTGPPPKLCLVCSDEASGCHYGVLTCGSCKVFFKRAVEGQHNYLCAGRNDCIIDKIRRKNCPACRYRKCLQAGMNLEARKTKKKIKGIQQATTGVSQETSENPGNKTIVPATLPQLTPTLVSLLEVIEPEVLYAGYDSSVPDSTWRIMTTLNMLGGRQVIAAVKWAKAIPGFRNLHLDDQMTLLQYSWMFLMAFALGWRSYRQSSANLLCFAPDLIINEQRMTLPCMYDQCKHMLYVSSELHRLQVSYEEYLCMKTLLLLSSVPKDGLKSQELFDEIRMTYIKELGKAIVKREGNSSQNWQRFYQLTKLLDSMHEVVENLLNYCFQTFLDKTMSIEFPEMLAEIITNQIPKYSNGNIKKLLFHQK
Chain of Retinoic acid receptor RXR-alpha (Homo sapiens) (P19793 whole entry, looked up): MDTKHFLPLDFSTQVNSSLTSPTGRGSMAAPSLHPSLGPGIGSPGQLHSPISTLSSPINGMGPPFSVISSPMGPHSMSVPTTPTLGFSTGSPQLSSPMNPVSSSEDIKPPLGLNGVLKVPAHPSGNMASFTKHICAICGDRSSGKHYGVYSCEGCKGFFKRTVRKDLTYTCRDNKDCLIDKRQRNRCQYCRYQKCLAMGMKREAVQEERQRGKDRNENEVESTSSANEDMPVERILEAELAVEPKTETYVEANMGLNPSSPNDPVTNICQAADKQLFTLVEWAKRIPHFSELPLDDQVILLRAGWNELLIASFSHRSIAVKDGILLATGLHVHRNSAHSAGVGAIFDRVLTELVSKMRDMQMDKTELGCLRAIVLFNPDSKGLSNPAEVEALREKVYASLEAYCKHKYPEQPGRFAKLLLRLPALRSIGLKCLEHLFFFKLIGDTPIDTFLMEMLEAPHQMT
Chain of Peroxisome proliferator-activated receptor alpha (Homo sapiens) (Q07869 whole entry, looked up): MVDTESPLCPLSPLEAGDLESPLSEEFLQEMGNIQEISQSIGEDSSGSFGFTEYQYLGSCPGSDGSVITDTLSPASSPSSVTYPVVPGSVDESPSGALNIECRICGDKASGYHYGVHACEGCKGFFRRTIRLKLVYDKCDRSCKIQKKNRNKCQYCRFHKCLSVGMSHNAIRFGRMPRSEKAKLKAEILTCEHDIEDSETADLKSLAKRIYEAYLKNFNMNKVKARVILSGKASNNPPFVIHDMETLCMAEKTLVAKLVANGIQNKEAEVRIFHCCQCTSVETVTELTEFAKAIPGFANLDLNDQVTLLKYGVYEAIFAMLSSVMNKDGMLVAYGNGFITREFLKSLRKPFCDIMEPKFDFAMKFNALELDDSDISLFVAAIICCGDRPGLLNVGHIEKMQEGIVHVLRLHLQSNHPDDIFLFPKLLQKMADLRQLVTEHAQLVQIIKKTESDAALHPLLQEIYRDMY
Chain of Peroxisome proliferator-activated receptor delta (Homo sapiens) (Q03181 whole entry, looked up): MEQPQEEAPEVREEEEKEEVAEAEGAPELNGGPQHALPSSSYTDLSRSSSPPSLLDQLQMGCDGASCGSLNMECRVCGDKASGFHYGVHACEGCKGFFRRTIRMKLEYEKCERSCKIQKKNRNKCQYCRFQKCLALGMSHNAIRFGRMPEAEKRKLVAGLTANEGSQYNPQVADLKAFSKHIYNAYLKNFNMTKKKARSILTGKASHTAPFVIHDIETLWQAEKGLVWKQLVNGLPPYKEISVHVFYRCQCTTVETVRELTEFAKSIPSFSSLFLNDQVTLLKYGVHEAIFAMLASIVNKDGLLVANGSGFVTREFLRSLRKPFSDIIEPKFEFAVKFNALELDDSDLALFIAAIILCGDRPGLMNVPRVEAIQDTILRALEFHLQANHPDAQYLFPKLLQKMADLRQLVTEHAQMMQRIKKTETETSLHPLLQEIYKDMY
Chain of Thyroid hormone receptor beta (Homo sapiens) (P10828 whole entry, looked up): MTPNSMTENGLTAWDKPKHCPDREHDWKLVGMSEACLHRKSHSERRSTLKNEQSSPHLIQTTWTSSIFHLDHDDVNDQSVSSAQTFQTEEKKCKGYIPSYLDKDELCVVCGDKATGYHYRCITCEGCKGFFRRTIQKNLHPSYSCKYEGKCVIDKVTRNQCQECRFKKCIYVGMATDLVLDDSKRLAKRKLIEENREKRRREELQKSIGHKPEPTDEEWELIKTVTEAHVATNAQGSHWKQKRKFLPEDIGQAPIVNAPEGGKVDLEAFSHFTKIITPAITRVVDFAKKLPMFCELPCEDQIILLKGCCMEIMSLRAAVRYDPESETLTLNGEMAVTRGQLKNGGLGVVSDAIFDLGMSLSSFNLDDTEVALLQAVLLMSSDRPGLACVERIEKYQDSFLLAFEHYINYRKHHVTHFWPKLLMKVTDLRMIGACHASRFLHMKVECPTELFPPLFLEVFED
Chain of Peroxisome proliferator-activated receptor gamma (Homo sapiens) (P37231 whole entry, looked up): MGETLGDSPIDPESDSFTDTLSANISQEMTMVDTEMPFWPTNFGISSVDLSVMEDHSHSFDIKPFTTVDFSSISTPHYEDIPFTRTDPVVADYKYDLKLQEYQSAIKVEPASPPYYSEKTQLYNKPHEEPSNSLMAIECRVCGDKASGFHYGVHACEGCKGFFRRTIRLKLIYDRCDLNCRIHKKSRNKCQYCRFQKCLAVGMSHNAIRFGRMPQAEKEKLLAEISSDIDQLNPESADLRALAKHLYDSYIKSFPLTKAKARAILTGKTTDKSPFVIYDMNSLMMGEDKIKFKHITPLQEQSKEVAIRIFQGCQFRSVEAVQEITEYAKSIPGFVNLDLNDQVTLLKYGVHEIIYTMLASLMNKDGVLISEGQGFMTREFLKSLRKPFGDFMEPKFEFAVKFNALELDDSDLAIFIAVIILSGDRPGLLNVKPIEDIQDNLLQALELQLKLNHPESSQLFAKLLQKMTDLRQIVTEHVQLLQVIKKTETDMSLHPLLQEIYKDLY

As to `CC(C)(C)C(O)/C(=C\c1ccc(Cl)cc1Cl)n1cncn1` (configuration not stated), the Potency entry in experiment [1], in experiment [4] and in experiment [8] was “inactive” in each case. In experiment [2], the Potency is 35.5 µM (active). Further, the call in experiment [3] was inactive. Further, the activity change % (negative = inhibition) in experiment [5] is -35.6% (inactive). The activation in [6] was 6.02% (inactive). Further, the max response in experiment [7] is 1.97% (inactive); in [9], -6.74% (inactive).
Regarding `COC(=O)/C=C(\C)OP(=O)(OC)OC`, the Potency result in experiment [1], in experiment [2], in [12], in experiment [13], in [8] and in experiment [16] was “inactive” each time. The activation in [10] is -1.06% (inactive); in experiment [15], -3.2% (inactive); in experiment [6] it was 0.265% (inactive). Also, the compound was classed as inactive in experiment [3]. Moreover, the max response in experiment [11] is -21.6%; in [14], -19.7%; in experiment [7], -1.45% (inactive); in [17] it was -0.069% (inactive).
Consider `O=C(O)C(F)(F)C(F)(F)C(F)(F)C(F)(F)C(F)(F)C(F)(F)C(F)(F)C(F)(F)C(F)(F)F`, for which the Potency result in experiment [1], in [2], in [12], in [18], in experiment [13] and in experiment [4] was “inactive” in each case. In addition, the Potency entry in experiment [8] and in experiment [16] was “inactive” each time. The activation in [10] was -0.443% (inactive); in experiment [15], 5.35% (inactive); in experiment [6], -2.6% (inactive) and 0.106% (inactive). In experiment [3], the result was inactive. Besides, the max response in [11] was 7.25% and 27.2%; in [14], -7.72%; in experiment [19] it was 20.8% (inactive); in [7], -0.9% (inactive) and 3.39% (inactive); in [20], -6.6% (inactive) and -12.4% (inactive); in experiment [17] it was -0.489% (inactive) and -1.36% (inactive). The activity change % (negative = inhibition) in experiment [5] is -14.6% (inactive) and -11.9% (inactive).
As for `Cc1cccc2sc3nncn3c12`, the Potency entry in experiment [1], in experiment [12], in [18], in experiment [13] and in experiment [4] was “inactive” throughout. In addition, in experiment [3], the result was inactive. In addition, the max response in experiment [11] was 26.1%; in experiment [14], -10.6%; in experiment [19] it was 2.1% (inactive); in experiment [7], -0.811% (inactive); in experiment [20] it was 0.787% (inactive); in experiment [9], -3.66% (inactive). Also, the activity change % (negative = inhibition) in experiment [5] was 6.25% (inactive). Further, the activation is 2.35% (inactive) in experiment [15] and -0.0294% (inactive) in experiment [6].
With `CCC(C)(C)c1cc(-n2nc3ccccc3n2)c(O)c(C(C)(C)CC)c1`, the Potency result in experiment [2], in [12], in experiment [13], in experiment [4] and in experiment [16] was “inactive” in each case. For the same compound, the call in [3] was inactive. The max response was -9.56% in [11]; -14% in [14]; 11.8% (inactive) in experiment [19]; 0.0334% (inactive) in experiment [7]; -12.9% (inactive) in experiment [20]; -9.99% (inactive) in [9]. For the same compound, the max response in experiment [17] is -0.463% (inactive). In addition, in experiment [5], the activity change % (negative = inhibition) was 12% (inactive). For the same compound, the activation in experiment [6] was 0.0202% (inactive).
